ASM inhibitor: human S-ASM enzyme inhibition | P17405 | placental ASM, HMU-PC fluorogenic substrate, 60 min | AID 504937 | actives 0.006% (n = 340,000) | Potency, µM (doses to about 57.5 µM), for inactives: top-dose activity change, negative = inhibition, most hits filed as inhibitors; note: potency is the fitted concentration of half-maximal effect
Target sequence (P17405 47-631 limits assumed): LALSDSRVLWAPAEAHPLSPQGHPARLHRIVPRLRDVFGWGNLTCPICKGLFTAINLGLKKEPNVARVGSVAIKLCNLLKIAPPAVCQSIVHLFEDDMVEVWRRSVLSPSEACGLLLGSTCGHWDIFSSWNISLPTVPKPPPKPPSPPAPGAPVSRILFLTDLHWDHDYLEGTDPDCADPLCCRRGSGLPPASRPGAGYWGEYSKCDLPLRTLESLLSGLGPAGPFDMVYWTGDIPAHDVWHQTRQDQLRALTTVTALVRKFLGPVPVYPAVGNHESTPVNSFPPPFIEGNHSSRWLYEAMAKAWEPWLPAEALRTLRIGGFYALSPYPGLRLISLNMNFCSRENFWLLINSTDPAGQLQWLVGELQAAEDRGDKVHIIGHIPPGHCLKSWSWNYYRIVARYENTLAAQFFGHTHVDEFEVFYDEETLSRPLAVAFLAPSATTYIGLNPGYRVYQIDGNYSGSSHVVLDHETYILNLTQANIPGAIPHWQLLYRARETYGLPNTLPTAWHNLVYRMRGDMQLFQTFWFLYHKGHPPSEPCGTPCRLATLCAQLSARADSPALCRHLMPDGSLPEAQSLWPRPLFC
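Fluorescence read-out (Ex 386 nm, Em 447 nm) after stopping the reaction at pH 10. Enzyme: ASM from human placenta; substrate HMU-PC0, 9 uM final; 60 min, 37 °C. Compound preincubation 10 min, ambient temperature.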
Giardia kill: Giardia lamblia killing | Giardia lamblia trophozoite viability | AID 540267 | activity change, % at 7.66 µM, hits read low | actives 0.15% (n = 340,000); in the data active = activity change below about -80%; inconclusive = between about -30% and that limit;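 note: parasites exposed to compound for two days anaerobically before the ATP read; % is set by controls: 0 for no effect and ±100 for the full control effect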
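Luminescence from cellular ATP indicates surviving trophozoites (100 cells/well) following 48 hrs anaerobic compound treatment at 37 deg C; signal develops 15-30 min at room temperature.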
KB-3-1 cytotox: KB-3-1 parental cell cytotoxicity; actives 1.4% (n = 400,000); Potency, µM (top dose mostly 46.1 µM), usual class: cytotoxic; KB-3-1 viability, CellTiter-Glo ATP luminescence, 72 h; note: potency is the fitted concentration of half-maximal effect; % is set by controls: 0 for no effect and ±100 for the full control effect; nearly all actives have a fitted effect of over 60% in size
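72 h, 37 °C compound treatment of KB-3-1 parental cells; CellTiter-Glo added, 10 min, luminescence read. Data corrected against DMSO-only plates and normalized before curve fitting.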
SW480 rerep: induces DNA re-replication in SW480 colon adenocarcinoma cells. SW480 DNA re-replication, Hoechst DNA content imaging, 48 h. Potency, µM (highest dose often 46.1 µM), inactives show at the top dose re-replication activation, actives largely listed as activators. actives 1.8% (n = 340,000); note: potency is the fitted concentration of half-maximal effect; % of control where 0% means no effect; nearly all actives have a fitted effect of over 55% in size
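Image-based read-out: total Hoechst fluorescence of nuclei (405 nm excitation, 500-530 nm emission), with hits raising the fraction of high-intensity nuclei. SW480 colon cells incubated 48 hr with compounds at 37 C.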
MCF10A rereplic: DNA re-replication induction in MCF 10a cells; actives 2.9% (n = 350,000); Potency, µM (doses to about 46.1 µM), without a hit: at the highest dose activity, positive = re-replication, actives largely listed as activators; MCF 10A DNA re-replication, Hoechst nuclear intensity, 48 h; AID 624296; note: potency is the fitted concentration of half-maximal effect; % of control where 0% means no effect; nearly all actives have a fitted effect of over 50% in size
KB-V1 cytotox: kills drug-selected multidrug resistant KB-V1 cells. KB-V1 MDR cells viability, CellTiter-Glo, 72 h. Potency, µM (series often up to 46.1 µM), usual class: cytotoxic. actives 3.4% (n = 400,000). AID 1347076; note: potency is the fitted concentration of half-maximal effect; % is set by controls: 0 for no effect and ±100 for the full control effect; nearly all actives have a fitted effect of over 60% in size
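KB-V1, DMEM (no phenol red) + 10% FBS; cpd pin-transferred, titration series; 72 h, 37 degrees C; CellTiter-Glo, luminescence. Data normalized, curve-fit.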
Active calls of the source: *; i = inactive; u = inconclusive; x = no result given; [ ] = remark or other dose. Sampled rows, rich in hits. Any-hit rate of the full collection: about 6.9%. Unless noted, calls come from the whole dose curve; as a rule, active = well fitted curve in the direction sought with a large enough effect; inconclusive = small, poorly fitted or top-dose-only effect, or another doubt; inactive = no such curve, though single readings can be large; an effect the other way counts as inactive or inconclusive.

SMILES	ASM inhibitor	Giardia kill	KB-3-1 cytotox	SW480 rerep	MCF10A rereplic	KB-V1 cytotox
CC1CCCN(C(=O)Cc2cn(Cc3cccc(Cl)c3)c3ccccc23)C1 (centres undefined)	-15%	-17	i	6%	u	u
Cc1ccc(-c2nn(-c3ccccc3)cc2C(=O)N2CCN(c3ccccn3)CC2)cc1	-10%	-7	u	u	-1%[9.22 µM]	u
O=C(N/N=C/c1ccc([N+](=O)[O-])o1)c1cn2ccc3ccccc3c2n1	0%	-95*	i	21µM*	u	i
CCC(C)NC(=O)c1ccc2nc(CCc3ccccc3)oc2c1 (centres undefined)	x	x	i	x	x	i
Cc1cc(NC(=O)c2cccc(S(=O)(=O)N(C)C)c2)n(-c2ccccn2)n1	-12%	-20	i	20%	u	9.2µM*
CC(C)(C)C(=O)Cn1c(=O)n(-c2ccc(Cl)c(Cl)c2)c(=O)c2c3c(sc21)CCCC3	x	x	i	x	x	i
CC1CCN(S(=O)(=O)c2ccc3c(c2)oc(=O)n3CC(=O)NCc2ccc(F)cc2)CC1	x	x	u	x	x	i
COc1ccc(NC(=O)Cn2c(=O)n(CCc3ccccc3)c(=O)c3c4c(sc32)CCCC4)cc1	x	x	i	x	x	i
COc1ccc(S(=O)(=O)N2CCCCC2)cc1NC(=O)c1ccc([N+](=O)[O-])o1	-3%	-95*	18µM*	2.9µM*	2.3µM*	i
CC1(C)O[C@H]2[C@@H](O1)[C@@H](C(=O)Nc1ccccc1O)O[C@@H]1OC(C)(C)O[C@@H]12	x	x	i	x	x	u
C[C@@]12C(=O)Nc3cc(Cl)ccc3C(=O)N1[C@H]1c3cc(Cl)ccc3OC[C@@H]1[C@@H]2c1ccccc1	-18%	7	u	u	u	u
O=C(NNc1ccccc1[N+](=O)[O-])Nc1ccc(Cl)c(Cl)c1	-14%	3	u	-2%	u	i
C=CCn1c(SCC(=O)c2cc(C)n(C(C)COC)c2C)nc2sc(C)c(C)c2c1=O (centres undefined)	-4%	-12	i	u	18µM*	8.2µM*
CN(C)c1ccc(C=Cc2nccc3ccccc23)cc1	x	x	9.2µM*	x	x	i
COc1ccc(-n2nnnc2SCC(=O)Nc2ccc3c(c2)OCCO3)cc1OC	1%	-8	u	5%	15%	9.2µM*
COc1ccc(NC(=O)Cn2nnc(C(=O)NCc3ccccc3)c2N)c(OC)c1	5%	24	u	u	16µM*	i
CN(C)S(=O)(=O)c1ccc(C(=O)Nc2nc(-c3ccccc3)c(C(=O)c3ccccc3)s2)cc1	-8%	-8	i	-1%	19%	16µM*
CCC(CC)C(=O)Nc1nnc(SCc2cc(=O)c3ccccc3[nH]2)s1	x	x	u	x	x	i
Cc1ccc2c(c1)c1c(c(=O)n(-c3ccccc3C)c(=O)n1CC(=O)NCC1CCCO1)n2C (centres undefined)	i	-2	i	1%	-1%	i
Cc1ccc2nc(NC(=O)CSc3[nH]c(=O)ncc3C)sc2c1	x	-24	i	x	x	i
COC(=O)c1ccccc1NC(=O)Cn1cnc2c(cnn2-c2ccccc2)c1=O	18%	-7	i	-5%	-7%	6.5µM*
Cc1cccc(N2CCN(C(=O)c3ccc(CS(=O)Cc4ccc(Cl)cc4)o3)CC2)c1C (centres undefined)	-8%	6	i	-2%	u	i
CN(C)CCC(c1ccccc1)c1ccccn1 (centres undefined)	-6%	-1	i	11%	-14%	i
O=[N+]([O-])c1ccc(N=Nc2c(Cl)cc(O)cc2Cl)cc1	-19%	2	18µM*	u	u	i
Cc1cc(C)c(NS(=O)(=O)c2cc(-c3cnc(C4CC4)o3)ccc2C)c(C)c1	x	x	i	x	x	i
SMILES	ASM inhibitor	Giardia kill	KB-3-1 cytotox	SW480 rerep	MCF10A rereplic	KB-V1 cytotox
CCOC(=O)c1c(NC(=O)COc2ncnc3ccccc23)sc(C(C)=O)c1C	-2%	3	i	-2%	u	i
Oc1c(C(c2ccccn2)N2CCC(Cc3ccccc3)CC2)cc(Cl)c2cccnc12 (centres undefined)	-12%	-19	u	u	16µM*	2.6µM*
Cc1cc2c(cc1S(=O)(=O)N(C)CC(=O)Nc1ccc(C#N)cc1)OCC(=O)N2	x	x	i	x	x	i
COc1ccc(C2CC(c3ccccc3)=NN2c2ccc(S(N)(=O)=O)cc2)cc1 (centres undefined)	i	2	i	16µM*	0.58µM*	u
COc1cc(CNc2ccc(N3CCN(C(C)=O)CC3)cc2)ccc1OCc1ccccc1	3%	17	u	2%	9%	7.3µM*
Cc1ccc(-c2c[n+](Cc3ccc(Cl)cc3)c3n2CCC3)cc1	1%	-3	u	5%	2%	i
O=C1[C@H](Oc2ccccc2)[C@@H](c2ccncc2)N1c1ccncc1	3%	0	i	-1%	u	i
COC(=O)c1c(C)[nH]c(C(=O)/C=C/c2ccccc2)c1C	37%	-26	i	-128%	-46%	12µM*
O=C(NC(=S)Nc1ccc(N2CCOCC2)cc1)c1ccc2c(c1)OCCO2	-4%	0	i	u	14%	u
O=C1CCCC2=C1C(c1ccsc1)CC(=O)N2c1ccccc1 (centres undefined)	1%	4	i	11%	14%	13µM*
Cc1ccc2c(c1)c1c(n2CC(O)CN2CCCCCC2)CCCC1 (centres undefined)	1%	25	i	u	u	i
CCCn1nnc(NC(=O)/C=C/c2ccccc2)n1	0%	5	i	-11%	0%	i
O=c1n(CC2CO2)c(=O)n(CC2CO2)c(=O)n1CC1CO1 (centres undefined)	0%	-29	u	9.2µM*	1.8µM*	i
Cc1ccccc1-n1c(SCC(=O)Nc2ccccc2Cl)nc2n[nH]c(C)c2c1=N	-18%	-1	u	-6%	u	i
Cc1ccc(C2=NOC(=O)/C2=C\c2ccc(C)o2)cc1	-1%	-5	i	u	16µM*	i
CC(C)CCN1CC(O)=C(c2nc3ccccc3[nH]2)C1=N	-3%	5	i	17%	23%	10µM*
CCC(=O)N1CCc2cc(S(=O)(=O)NCCC(=O)Nc3ccc(OC)c(OC)c3)ccc21	x	x	i	x	x	i
C#CCOCCOCCOCCNc1nc(N2CCN(C(=O)CCCCCCCCCCNC(=O)Cn3cc(C[C@@H](C)O)nn3)CC2)nc(N2CCN(C(=O)CCCCCCCCCCNC(=O)[C@@H](CCC(=O)O)n3cc(CCCCCN)nn3)CC2)n1	-8%	13	i	-6%	-2%	i
CCN(CC(=O)Nc1ccccc1C(F)(F)F)C(=O)c1cc(-c2ccccc2)nn1-c1ccccc1	x	23	i	-10%	10µM*	i
CCCCCc1c(-c2ccccc2OC)ncn1CCc1ccccc1OC	x	x	23µM*	x	x	12µM*

Compound activity deposited in PubChem BioAssay by National Center for Advancing Translational Sciences (NCATS).
